# Records with an inconclusive call do not appear. Calls of active or inactive are those of the source. Rule for the calls: active = hit-call score of the fitted dose curve at least 0.9, where 1 is the maximum; inconclusive = response in the unintended direction; inactive = score below 0.9.
# Tests used:
# [1] = biological target: sheep Cyclooxygenase-1 (Cox1), PTGS1 (gene 443551) (UniProt P05979); test: NVS_ENZ_oCOX1: NovaScreen (NVS) Enzymatic Assay for sheep Cyclooxygenase-1 (Cox1) (AID 2283239);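 note: actives reduce cyclooxygenase activity so potencies are for inhibitors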
# Procedure, shortened: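 Colorimetric enzyme readout using sheep seminal-vesicle cyclooxygenase-1, measured 0.66 h post-dosing. Single-concentration duplicates at 25 uM first, then concentration series for actives, with DMSO as baseline and plate controls.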
# [2] = biological target: human Serotonin, 5-Hydroxytryptamine Receptor 7 (5HT7), HTR7 (gene 3363) (UniProt P34969); test: NVS_GPCR_h5HT7: NovaScreen (NVS) G Protein-Coupled Receptor Assay for human Serotonin, 5-Hydroxytryptamine Receptor 7 (5HT7) (AID 2283255);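 note: hits reduce specific radioligand binding relative to DMSO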
# Procedure, shortened: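 Radioligand displacement on membranes from CHO cells expressing human 5HT7, 1 h incubation, filter-based scintillation counting. Primary screen used a single 25 uM concentration in duplicate; actives were followed up in concentration series.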
# [3] = biological target: rat Monoamine Oxidase, MAO-B, Central (MAOBC), Maob (gene 25750) (UniProt P19643); test: NVS_ENZ_rMAOBC: NovaScreen (NVS) Enzymatic Assay for rat Monoamine Oxidase, MAO-B, Central (MAOBC) (AID 2283238)
# Procedure, shortened: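 MAO-B activity in rat brain tissue preparation, cell-free, measured radiometrically by scintillation counting 1.17 h after dosing. Screened in duplicate at 25 uM; actives then in concentration-response up to 50 uM. Loss of signal versus DMSO scored.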
# [4] = biological target: rat Monoamine Oxidase, MAO-B, Peripheral (MAOBP), Maob (gene 25750) (UniProt P19643); test: NVS_ENZ_rMAOBP: NovaScreen (NVS) Enzymatic Assay for rat Monoamine Oxidase, MAO-B, Peripheral (MAOBP) (AID 2283242)
# [5] = system: rat Monoamine Oxidase, MAO-A, Central (MAOAC), gene 29253; test: NVS_ENZ_rMAOAC: NovaScreen (NVS) Enzymatic Assay for rat Monoamine Oxidase, MAO-A, Central (MAOAC) (AID 2283243);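 note: potency refers to inhibition seen as signal drop below DMSO baseline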
# Procedure, shortened: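 Rat brain tissue extract used as enzyme source in a cell-free radiometric assay, read by scintillation counting 1.5 hours after dosing. Loss of signal relative to DMSO baseline scored; primary screen at 25 uM in duplicate, actives followed up in concentration series.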
# [6] = biological target: human Serotonin, 5-Hydroxytryptamine Receptor 6 (5HT6), HTR6 (gene 3362) (UniProt P50406); test: NVS_GPCR_h5HT6: NovaScreen (NVS) G Protein-Coupled Receptor Assay for human Serotonin, 5-Hydroxytryptamine Receptor 6 (5HT6) (AID 2283253)
# Procedure, shortened: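 Radioligand binding to 5HT6 in HEK293-derived membranes, cell-free, 1 h after dosing; bound ligand measured by filter-based scintillation counting. Primary screen in duplicate at 25 uM; actives retested in concentration series.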
# [7] = biological target: human Adenosine A2a Receptor (AdoRA2a), ADORA2A (gene 135) (UniProt P29274); test: NVS_GPCR_hAdoRA2a: NovaScreen (NVS) G Protein-Coupled Receptor Assay for human Adenosine A2a Receptor (AdoRA2a) (AID 2283256)
# Procedure, shortened: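 Radioligand displacement on HEK293-derived membrane protein, cell-free; filter-based scintillation counting 1.5 hours after dosing, loss of signal vs DMSO. Single-point duplicate screen at 25 uM, actives retested in concentration series.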
# [8] = biological target: guinea pig Leukotriene D4 Receptor (LTD4), CYSLTR1 (gene 100135514) (UniProt Q2NNR5); test: NVS_GPCR_gLTD4: NovaScreen (NVS) G Protein-Coupled Receptor Assay for guinea pig Leukotriene D4 Receptor (LTD4) (AID 2283248)
# Procedure, shortened: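 Radioligand displacement on guinea pig lung membranes, 1 h incubation, filtration and scintillation counting; DMSO as negative control. Duplicate 25 uM primary screen, then singleton concentration-response up to 50 uM.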
# [9] = biological target: guinea pig Opioid, Kappa 1 Receptor (OpiateK), OPRK1 (gene 100135587) (UniProt P41144); test: NVS_GPCR_gOpiateK: NovaScreen (NVS) G Protein-Coupled Receptor Assay for guinea pig Opioid, Kappa 1 Receptor (OpiateK) (AID 2283252);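 note: radioligand displacement from kappa opioid receptor in guinea pig cerebellar membranes; active means reduced radioligand binding relative to DMSO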
# Procedure, shortened: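 Guinea pig cerebellar membranes, radioligand displacement with filter-based scintillation counting, 2 h after dosing. Primary screen single concentration 25 uM in duplicate; actives retested in concentration series; loss of binding fitted versus DMSO.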
# [10] = biological target: human Serotonin, 5-Hydroxytryptamine Receptor 5A (5HT5A), HTR5A (gene 3361) (UniProt P47898); test: NVS_GPCR_h5HT5A: NovaScreen (NVS) G Protein-Coupled Receptor Assay for human Serotonin, 5-Hydroxytryptamine Receptor 5A (5HT5A) (AID 2283251)
# Procedure, shortened: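 Cell-free radioligand displacement binding on HEK293-derived membrane protein, 1 h incubation, filter-based scintillation counting. Primary screen in duplicate at 25 uM, actives followed in concentration series; loss of signal fitted versus DMSO.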
# [11] = biological target: human Adenosine A1 Receptor (AdoRA1), ADORA1 (gene 134) (UniProt P30542); test: NVS_GPCR_hAdoRA1: NovaScreen (NVS) G Protein-Coupled Receptor Assay for human Adenosine A1 Receptor (AdoRA1) (AID 2283254)
# Procedure, shortened: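 Hum. cortical membranes + radioligand, cmpd 1 h; filtration, scintillation count. Readout = decrease vs DMSO. Primary 25 uM dup; hits → conc. series.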
# [12] = system: guinea pig Leukotriene B4 Receptor (LTB4), gene 100379538; test: NVS_GPCR_gLTB4: NovaScreen (NVS) G Protein-Coupled Receptor Assay for guinea pig Leukotriene B4 Receptor (LTB4) (AID 2283247)
# Procedure, shortened: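 Radioligand displacement on guinea pig spleen membranes, filter-based scintillation counting 2 h after dosing. Primary duplicate single point at 25 uM; hits over threshold (e.g. 30% inhibition) run in concentration-response up to 50 uM, DMSO baseline.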
# [13] = system: bovine Histamine 1 Receptor (H1), gene 281231; test: NVS_GPCR_bH1: NovaScreen (NVS) G Protein-Coupled Receptor Assay for bovine Histamine 1 Receptor (H1) (AID 2283246)
# Procedure, shortened: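 Radioligand displacement on bovine cerebellar membranes, 1 h after dosing, filter-based scintillation read-out; loss of signal vs DMSO. Duplicate single-concentration screen at 25 uM, then concentration-response up to 50 uM for hits.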
# [14] = system: guinea pig Muscarinic, Peripheral (Mperiperal) Receptor, Non-selective Binding, gene 100379235; test: NVS_GPCR_gMPeripheral_NonSelective: NovaScreen (NVS) G Protein-Coupled Receptor Assay for guinea pig Muscarinic, Peripheral (Mperiperal) Receptor, Non-selective Binding (AID 2283250)
# Procedure, shortened: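 Guinea pig bladder membranes, radioligand binding read 1 h after dosing by filter scintillation counting; loss of signal vs DMSO. Primary duplicate screen at 25 uM, then concentration-response up to 50 uM.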
# [15] = biological target: human Adrenergic, Alpha 2A Receptor (Adra2A), ADRA2A (gene 150) (UniProt P08913); test: NVS_GPCR_hAdra2A: NovaScreen (NVS) G Protein-Coupled Receptor Assay for human Adrenergic, Alpha 2A Receptor (Adra2A) (AID 2283257)
# Procedure, shortened: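 Radioligand filter-binding was run on HT29-derived membranes, cell-free, read by scintillation counting 1 h after dosing. Primary screening was in duplicate at 25 uM, with concentration series in follow-up. Loss of signal versus DMSO indicates displacement.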
# [16] = biological target: Adenosine receptor A1 (Bos taurus) (UniProt P28190); test: NVS_GPCR_bAdoR_NonSelective: NovaScreen (NVS) G Protein-Coupled Receptor Assay for bovine Adenosine Receptor (AdoR), Non-selective Binding (AID 2283244)
# Procedure, shortened: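 Bovine striatal membranes, radioligand displacement binding, 1 h after dosing, filter-based scintillation counting. Screened in duplicate at 25 uM, then concentration-response up to 50 uM; loss of specific binding relative to DMSO.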
# Sequence of guinea pig Opioid, Kappa 1 Receptor (OpiateK), OPRK1 (gene 100135587) (P41144 whole entry, looked up): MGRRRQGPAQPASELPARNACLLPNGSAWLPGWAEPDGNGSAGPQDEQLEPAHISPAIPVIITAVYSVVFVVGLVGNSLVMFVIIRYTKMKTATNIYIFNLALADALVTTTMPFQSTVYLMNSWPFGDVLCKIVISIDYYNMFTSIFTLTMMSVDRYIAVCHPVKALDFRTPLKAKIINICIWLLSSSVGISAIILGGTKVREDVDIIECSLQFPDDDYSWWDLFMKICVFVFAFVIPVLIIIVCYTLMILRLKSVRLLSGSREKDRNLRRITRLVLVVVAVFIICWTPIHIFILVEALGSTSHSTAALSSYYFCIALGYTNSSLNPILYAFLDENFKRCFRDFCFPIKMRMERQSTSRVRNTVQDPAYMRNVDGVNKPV
# Sequence of human Adenosine A2a Receptor (AdoRA2a), ADORA2A (gene 135) (P29274 whole entry, looked up): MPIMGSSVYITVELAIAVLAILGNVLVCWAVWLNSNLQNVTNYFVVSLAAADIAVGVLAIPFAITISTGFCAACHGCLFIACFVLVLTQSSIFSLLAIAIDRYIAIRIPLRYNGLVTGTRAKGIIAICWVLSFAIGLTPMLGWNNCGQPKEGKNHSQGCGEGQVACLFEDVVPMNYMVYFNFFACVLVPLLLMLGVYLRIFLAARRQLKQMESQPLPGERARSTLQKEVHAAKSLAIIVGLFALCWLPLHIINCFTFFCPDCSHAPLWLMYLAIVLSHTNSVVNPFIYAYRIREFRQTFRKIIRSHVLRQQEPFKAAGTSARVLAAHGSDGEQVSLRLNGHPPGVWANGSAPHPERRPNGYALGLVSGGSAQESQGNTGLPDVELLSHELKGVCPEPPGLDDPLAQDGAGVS
# Sequence of Adenosine receptor A1 (Bos taurus) (P28190 whole entry, looked up): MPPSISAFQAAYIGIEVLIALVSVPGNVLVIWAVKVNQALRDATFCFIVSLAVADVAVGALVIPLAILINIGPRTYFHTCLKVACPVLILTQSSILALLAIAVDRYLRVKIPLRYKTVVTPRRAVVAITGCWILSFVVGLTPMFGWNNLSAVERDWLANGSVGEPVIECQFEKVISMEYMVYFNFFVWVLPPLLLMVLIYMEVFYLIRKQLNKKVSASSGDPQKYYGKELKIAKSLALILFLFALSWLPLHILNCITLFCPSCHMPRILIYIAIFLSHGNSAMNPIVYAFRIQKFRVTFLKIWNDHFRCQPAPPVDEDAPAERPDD
# Sequence of human Serotonin, 5-Hydroxytryptamine Receptor 5A (5HT5A), HTR5A (gene 3361) (P47898 whole entry, looked up): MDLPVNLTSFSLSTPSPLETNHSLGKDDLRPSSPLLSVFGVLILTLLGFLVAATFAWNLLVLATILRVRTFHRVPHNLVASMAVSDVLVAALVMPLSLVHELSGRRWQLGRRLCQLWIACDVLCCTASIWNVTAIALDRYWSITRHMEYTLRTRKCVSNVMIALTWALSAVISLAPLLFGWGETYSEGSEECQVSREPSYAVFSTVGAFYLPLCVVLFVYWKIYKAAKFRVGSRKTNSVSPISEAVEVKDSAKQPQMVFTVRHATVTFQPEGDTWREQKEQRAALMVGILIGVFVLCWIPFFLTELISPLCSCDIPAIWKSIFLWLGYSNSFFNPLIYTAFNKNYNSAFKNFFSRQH
# Sequence of human Serotonin, 5-Hydroxytryptamine Receptor 7 (5HT7), HTR7 (gene 3363) (P34969 whole entry, looked up): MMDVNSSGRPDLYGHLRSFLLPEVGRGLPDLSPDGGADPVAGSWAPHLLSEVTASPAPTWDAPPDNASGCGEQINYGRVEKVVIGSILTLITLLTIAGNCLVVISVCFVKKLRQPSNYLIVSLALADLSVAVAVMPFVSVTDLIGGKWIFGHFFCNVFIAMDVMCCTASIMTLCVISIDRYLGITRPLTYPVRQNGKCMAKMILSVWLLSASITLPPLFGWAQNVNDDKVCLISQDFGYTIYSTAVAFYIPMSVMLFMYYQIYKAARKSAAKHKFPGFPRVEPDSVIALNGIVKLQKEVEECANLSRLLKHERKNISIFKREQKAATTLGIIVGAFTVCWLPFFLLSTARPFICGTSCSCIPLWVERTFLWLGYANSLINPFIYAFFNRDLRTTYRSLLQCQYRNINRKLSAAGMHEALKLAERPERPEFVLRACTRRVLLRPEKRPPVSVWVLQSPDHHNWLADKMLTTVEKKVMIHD
# Sequence of human Adenosine A1 Receptor (AdoRA1), ADORA1 (gene 134) (P30542 whole entry, looked up): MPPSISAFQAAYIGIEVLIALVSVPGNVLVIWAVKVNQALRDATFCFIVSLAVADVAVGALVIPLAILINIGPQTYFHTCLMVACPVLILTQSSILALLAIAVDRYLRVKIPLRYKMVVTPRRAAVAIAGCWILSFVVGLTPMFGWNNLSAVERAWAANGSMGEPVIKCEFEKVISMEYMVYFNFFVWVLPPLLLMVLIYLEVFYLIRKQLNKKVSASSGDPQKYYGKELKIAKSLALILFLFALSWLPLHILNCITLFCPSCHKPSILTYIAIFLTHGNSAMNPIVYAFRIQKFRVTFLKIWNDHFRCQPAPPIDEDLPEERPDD
# Sequence of human Serotonin, 5-Hydroxytryptamine Receptor 6 (5HT6), HTR6 (gene 3362) (P50406 whole entry, looked up): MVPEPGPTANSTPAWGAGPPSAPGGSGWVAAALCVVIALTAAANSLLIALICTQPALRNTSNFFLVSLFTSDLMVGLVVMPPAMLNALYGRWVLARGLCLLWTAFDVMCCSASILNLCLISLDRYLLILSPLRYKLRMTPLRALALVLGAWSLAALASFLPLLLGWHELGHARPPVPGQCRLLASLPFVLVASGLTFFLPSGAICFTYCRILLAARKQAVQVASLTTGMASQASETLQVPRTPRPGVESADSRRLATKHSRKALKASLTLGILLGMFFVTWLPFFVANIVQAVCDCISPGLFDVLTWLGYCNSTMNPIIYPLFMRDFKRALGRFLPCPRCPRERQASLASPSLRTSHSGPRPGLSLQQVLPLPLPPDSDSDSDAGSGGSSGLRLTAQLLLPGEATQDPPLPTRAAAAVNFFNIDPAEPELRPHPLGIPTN
# Sequence of guinea pig Leukotriene D4 Receptor (LTD4), CYSLTR1 (gene 100135514) (Q2NNR5 whole entry, looked up): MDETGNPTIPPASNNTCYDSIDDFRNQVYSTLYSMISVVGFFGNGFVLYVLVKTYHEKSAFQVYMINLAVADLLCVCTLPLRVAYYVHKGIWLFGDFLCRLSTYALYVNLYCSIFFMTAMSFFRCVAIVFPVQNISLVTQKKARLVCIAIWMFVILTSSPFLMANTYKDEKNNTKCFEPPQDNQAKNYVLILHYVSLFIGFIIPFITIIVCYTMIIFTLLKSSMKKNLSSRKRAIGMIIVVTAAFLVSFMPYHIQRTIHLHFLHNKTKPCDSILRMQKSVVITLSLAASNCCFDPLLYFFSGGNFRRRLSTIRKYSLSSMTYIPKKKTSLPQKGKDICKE
# Sequence of human Adrenergic, Alpha 2A Receptor (Adra2A), ADRA2A (gene 150) (P08913 whole entry, looked up): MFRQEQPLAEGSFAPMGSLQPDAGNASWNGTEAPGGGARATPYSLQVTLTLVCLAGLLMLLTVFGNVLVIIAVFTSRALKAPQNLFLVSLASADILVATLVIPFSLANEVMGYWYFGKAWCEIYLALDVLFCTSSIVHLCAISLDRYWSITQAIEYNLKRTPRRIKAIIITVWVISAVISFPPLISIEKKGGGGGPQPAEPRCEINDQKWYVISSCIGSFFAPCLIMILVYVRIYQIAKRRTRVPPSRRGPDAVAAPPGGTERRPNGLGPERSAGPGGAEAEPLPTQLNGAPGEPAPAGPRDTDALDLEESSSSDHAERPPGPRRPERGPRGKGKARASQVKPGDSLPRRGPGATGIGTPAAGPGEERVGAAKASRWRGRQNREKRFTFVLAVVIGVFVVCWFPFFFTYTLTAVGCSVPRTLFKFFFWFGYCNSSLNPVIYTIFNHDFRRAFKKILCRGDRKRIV
# Sequence of sheep Cyclooxygenase-1 (Cox1), PTGS1 (gene 443551) (P05979 whole entry, looked up): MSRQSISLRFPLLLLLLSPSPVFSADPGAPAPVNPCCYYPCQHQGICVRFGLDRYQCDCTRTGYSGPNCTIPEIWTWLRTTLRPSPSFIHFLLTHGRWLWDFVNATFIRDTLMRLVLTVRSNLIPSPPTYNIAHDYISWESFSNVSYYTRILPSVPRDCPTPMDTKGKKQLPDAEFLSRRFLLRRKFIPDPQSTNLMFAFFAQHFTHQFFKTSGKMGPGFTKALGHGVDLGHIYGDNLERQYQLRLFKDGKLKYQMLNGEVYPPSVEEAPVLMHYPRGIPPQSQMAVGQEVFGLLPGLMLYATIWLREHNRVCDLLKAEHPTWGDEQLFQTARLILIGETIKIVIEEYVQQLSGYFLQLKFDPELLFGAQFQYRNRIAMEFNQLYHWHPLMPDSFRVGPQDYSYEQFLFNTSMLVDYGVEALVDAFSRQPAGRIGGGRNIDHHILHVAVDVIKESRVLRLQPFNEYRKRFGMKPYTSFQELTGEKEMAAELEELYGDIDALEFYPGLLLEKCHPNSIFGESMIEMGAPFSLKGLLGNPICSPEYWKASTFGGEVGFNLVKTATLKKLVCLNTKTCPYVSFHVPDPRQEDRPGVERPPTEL
# Sequence of rat Monoamine Oxidase, MAO-B, Peripheral (MAOBP), Maob (gene 25750) (P19643 whole entry, looked up): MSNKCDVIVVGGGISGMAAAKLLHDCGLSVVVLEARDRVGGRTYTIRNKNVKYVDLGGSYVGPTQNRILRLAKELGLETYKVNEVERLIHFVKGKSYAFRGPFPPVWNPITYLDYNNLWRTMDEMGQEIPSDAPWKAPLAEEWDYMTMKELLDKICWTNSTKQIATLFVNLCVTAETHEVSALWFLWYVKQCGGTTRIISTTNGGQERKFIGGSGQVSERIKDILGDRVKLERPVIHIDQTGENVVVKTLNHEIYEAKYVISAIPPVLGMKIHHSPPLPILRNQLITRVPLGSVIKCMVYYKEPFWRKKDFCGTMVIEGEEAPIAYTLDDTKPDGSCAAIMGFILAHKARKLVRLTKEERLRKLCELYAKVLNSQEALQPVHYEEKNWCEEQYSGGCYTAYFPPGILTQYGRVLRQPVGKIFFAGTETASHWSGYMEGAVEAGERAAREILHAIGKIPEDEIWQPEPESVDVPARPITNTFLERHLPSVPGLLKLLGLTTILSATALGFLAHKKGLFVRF
smiles,measurement,setting,value
CC(C)=CC1C(C(=O)OCN2C(=O)C3=C(CCCC3)C2=O)C1(C)C (stereo not drawn),AC50,[1],4.96 µM (active)
same,outcome,[2],inactive
CCC(=O)Nc1ccc(Cl)c(Cl)c1,AC50,[3],13 µM (active)
same,AC50,[4],25 µM (active)
same,AC50,[5],15.3 µM (active)
same,AC50,[6],7.47 µM (active)
same,AC50,[7],10 µM (active)
CCCOCC(=Nc1ccc(Cl)cc1C(F)(F)F)n1ccnc1,outcome,[8],inactive
same,outcome,[9],inactive
C=C(C)[C@H]1Cc2c(ccc3c2O[C@@H]2COc4cc(OC)c(OC)cc4[C@@H]2C3=O)O1,outcome,[10],inactive
same,AC50,[6],1.13 µM (active)
CC(Oc1cccc(Cl)c1)C(=O)O (stereo not drawn),outcome,[10],inactive
COc1ccc(C(=CC(=O)N2CCOCC2)c2ccc(Cl)cc2)cc1OC,outcome,[9],inactive
same,AC50,[11],14.2 µM (active)
CNC(=O)Oc1cccc2c1OC(C)(C)O2,outcome,[10],inactive
CCOP(=S)(OCC)Oc1cc(C)nc(C(C)C)n1,outcome,[8],inactive
CC(COc1ccc(Oc2ccccc2)cc1)Oc1ccccn1 (stereo not drawn),outcome,[10],inactive
O=[N+]([O-])c1cc(C(F)(F)F)c(Cl)c([N+](=O)[O-])c1Nc1ncc(C(F)(F)F)cc1Cl,AC50,[7],6.87 µM (active)
O=C(O)c1cc(Oc2ccc(C(F)(F)F)cc2Cl)ccc1[N+](=O)[O-],outcome,[12],inactive
same,outcome,[10],inactive
same,AC50,[7],7.71 µM (active)
CCOP(=O)(NC(C)C)Oc1ccc(SC)c(C)c1 (stereo not drawn),AC50,[9],16.3 µM (active)
CC(C)[C@H](C(=O)O[C@H](C#N)c1cccc(Oc2ccccc2)c1)c1ccc(Cl)cc1,AC50,[10],6.96 µM (active)
same,AC50,[2],6.87 µM (active)
CCOP(=O)(SC(C)CC)N1CCSC1=O (stereo not drawn),outcome,[13],inactive
CCOC(=O)COc1cc(-c2nn(C)c(OC(F)F)c2Cl)c(F)cc1Cl,outcome,[14],inactive
N#CSCSC#N,AC50,[14],7.4 µM (active)
same,AC50,[9],38.7 µM (active)
Cc1ccn2nc(S(=O)(=O)Nc3c(F)cccc3F)nc2n1,outcome,[14],inactive
CC(C)N(C(=O)SCC(Cl)=C(Cl)Cl)C(C)C,outcome,[6],inactive
CCOP(=S)(OCC)Oc1ccc2c(C)c(Cl)c(=O)oc2c1,outcome,[10],inactive
same,outcome,[15],inactive
CSc1nc(NC(C)C)nc(NC(C)C)n1,AC50,[16],5.37 µM (active)
same,AC50,[11],3.54 µM (active)
same,AC50,[7],4.59 µM (active)
Cc1cc(C2CC2)nc(Nc2ccccc2)n1,AC50,[16],25 µM (active)
same,outcome,[14],inactive
same,AC50,[11],9.57 µM (active)
same,AC50,[2],25 µM (active)
same,AC50,[7],14.1 µM (active)
CCOC(=O)CC(SP(=O)(OC)OC)C(=O)OCC (stereo not drawn),outcome,[16],inactive
same,outcome,[14],inactive
same,outcome,[11],inactive
same,outcome,[7],inactive
CCNc1nc(Cl)nc(NC(C)(C)C#N)n1,AC50,[16],13.3 µM (active)
same,AC50,[11],4.08 µM (active)
same,AC50,[7],5.75 µM (active)
C#CCC1=C(C)C(OC(=O)C2C(C=C(C)C)C2(C)C)CC1=O (stereo not drawn),outcome,[11],inactive

# Reference: PubChem BioAssay (EPA / NIEHS)
